# Screening results as filed in PubChem BioAssay.
# DT40 TDP1 CPT – growth inhibition of DT40 Tdp1-/-;hTDP1 cells with camptothecin (screen for TDP1 inhibitors). actives 12% (n = 420,000). chicken DT40 Tdp1-/-;hTDP1 cells + 20 nM CPT, ATP luminescence, 48 h. Potency, µM (top dose mostly 46.2 µM), for the others: at the top dose activity change, negative = growth inhibition, usual class: inhibitors; note: potency is the fitted concentration of half-maximal effect; nearly all actives have a fitted effect of over 55% in size
#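 Chicken DT40 Tdp1-/- cells stably complemented with human TDP1 were seeded at 400 cells/well in medium containing 20 nM camptothecin, exposed to pin-transferred compounds, and grown at 37 °C for at least 48 hr. Viability was read as ATP luminescence.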
# TDP1 cell noCPT – qHTS for Inhibitors of human tyrosyl-DNA phosphodiesterase 1 (TDP1): qHTS in cells in absence of CPT | DT40 Tdp1-/- hTDP1 cells, no CPT, ATP luminescence, 48 h | Potency, µM (series often up to 46.2 µM), without a hit: at the highest dose activity change, negative = growth inhibition, hits mostly inhibitors | actives 15% (n = 420,000) | AID 686978, 2013; note: potency is the fitted concentration of half-maximal effect; nearly all actives have a fitted effect of over 55% in size
#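 Chicken DT40 Tdp1-/- cells stably complemented with human TDP1 were seeded at 400 cells/well with DMSO in place of 20 nM camptothecin. After compound pinning, cells grew at least 48 hr at 37 °C; viability read by CellTiter-Glo luminescence.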
# HT1080NT lethal – kills 2HG-producing HT-1080-NT fibrosarcoma cells; HT-1080-NT fibrosarcoma viability, CellTiter-Glo ATP luminescence, 48 h; Potency, µM (doses to about 46.1 µM), for inactives: at the top dose activity, negative = less viability, hits mostly cytotoxic; actives 1.6% (n = 360,000); AID 686970;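 note: NT is the 2HG producing partner of a matched IDH1 knockdown line; potency is the fitted concentration of half-maximal effect; 0% = DMSO-treated cells and -100% = media-only wells without cells; nearly all actives have a fitted effect of over 55% in size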
#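 Luminescent CellTiter-Glo readout after 48 hours of compound exposure at 37 degrees C defined viability of HT-1080-NT cells. Activity was normalized to DMSO wells and cell-free media wells; concentration-response curves were fitted and assigned curve classes.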
# ALOX12 inh – blocks human arachidonate 12S-lipoxygenase | purified 12hLO, xylenol orange hydroperoxide absorbance | actives 1.1% (n = 580,000) | P18054 | Potency, µM (highest dose often 108 µM), without a hit: at the highest dose activity change, negative = inhibition, most hits filed as inhibitors | AID 1671190; note: potency is the fitted concentration of half-maximal effect
#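 Purified human 12hLO at 150 nM in 25 mM Hepes, 0.01% Triton X-100, pH 7.0, preincubated 15 min at room temperature with compound. Reaction started with 40 uM arachidonic acid, 30 min at room temperature. Hydroperoxide measured by Fe-xylenol orange, 573/405 nm absorbance ratio.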
# IL1B secr inh – blocks inflammasome-driven IL-1 beta release. AID 743279. actives 4.7% (n = 360,000). THP-1 LPS/ATP IL-1B secretion, AlphaLISA, 16 h; stronger effect = lower value. activity change, % at 57.5 µM; in the data active = activity change below about -50%; inconclusive = mostly about -30% to -49%
#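 Secreted IL-1B measured by AlphaLISA bead assay after 16 h compound exposure of THP-1 cells; compounds (final up to 57.5 uM) added 1 h before LPS (250 ng/mL) and ATP (1.25 mM) stimulation; lower signal means less secretion.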
# HT1080 IDH1KD tx – HT-1080 IDH1 knockdown cell toxicity (counter line). Potency, µM (titrated, usually from 46.1 µM), without a hit: at the highest dose activity, negative = toxicity, most hits filed as cytotoxic. actives 2% (n = 360,000). HT-1080 IDH1 knockdown viability, ATP luminescence, 48 h. AID 686971;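 note: potency is the fitted concentration of half-maximal effect; 0% = DMSO wells and -100% = cell-free medium wells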
#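 IDH1KD HT-1080 cells, 750/well, RPMI + 5% FBS; compound pinned after 2 h settling; 48 h, 37 °C; CellTiter-Glo luminescence; % activity normalised to DMSO and no-cell wells; curves fitted, classed by r2 and efficacy.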
# Active calls of the source: *; ? = inconclusive; nt = no result given; [ ] = dose if it differs, or a comment. The sample as a whole holds a higher share of hits than the screen did. Unless noted, calls come from the whole dose curve; as a rule, active = well fitted curve in the direction sought with a large enough effect; inconclusive = small, poorly fitted or top-dose-only effect, or another doubt; inactive = no such curve, though single readings can be large; an effect the other way counts as inactive or inconclusive. Unless noted, % is set by controls: 0 for no effect and ±100 for the full control effect.
SMILES,DT40 TDP1 CPT,TDP1 cell noCPT,HT1080NT lethal,ALOX12 inh,IL1B secr inh,HT1080 IDH1KD tx
CCOC(=O)C1(Cc2cccc(OC)c2)CCN(Cc2cccc(O)c2)CC1,-17%,?,-5%,-10%,?,-4%
Cc1ccccc1OCCOC(=O)c1c(-c2ccccc2)noc1C,7.3µM*,18µM*,7.3µM*,8%,64,5.8µM*
Nc1nc(-c2ccc(Br)cc2)cs1,-10%,-13%,-6%,45µM*,0,-8%
CC(C)NC(=O)c1cc(C2CCCCN2C(=O)OCCF)on1 (configuration not stated),-1%,6%,0%,?,-67*,18%
Nc1nc(SCc2ccccc2)c2ncn(C3CCCO3)c2n1 (configuration not stated),?,?,-12%,-30%,-10,0%
CCOC(=O)[C@@H]1[C@H]2COc3cc(OC)ccc3[C@H]2N2C(=O)N(c3ccc(C(F)(F)F)cc3)C(=O)[C@]12C,15µM*,21µM*,?,-6%,-17,?
COc1ccc(-c2nc3ccccc3c(=O)n2CCOc2cccc(C)c2)cc1,nt,nt,nt,-3%,nt,nt
Cc1ccc(N2CCN(C(C(=O)O)c3cn(CC(=O)O)c4cc(F)ccc34)CC2)c(C)c1 (configuration not stated),nt,nt,nt,-18%,nt,nt
C/C(=N\NC(=O)c1cccs1)c1ccccc1,nt,nt,nt,41%,nt,nt
Cc1c(-c2ccccc2)n(Cc2ccccc2)c2ccccc12,nt,nt,nt,-61%,nt,nt
O=C(N/N=C(\c1ccccc1)C1CCCCC1)c1ccc(Cl)cc1,nt,nt,nt,39%,nt,nt
CCOC(=O)c1nn2c(C(F)(F)F)cc(-c3ccc(OC)cc3)nc2c1Br,?,?,8%,0%,12,5%
CN(CC(=O)Nc1cccc(F)c1)C(=O)CCc1ncc(-c2ccc(F)cc2)o1,nt,nt,nt,-3%,nt,nt
O=S(=O)(c1cccc(C(F)(F)F)c1)N1CCC(Oc2ccc(-n3cnnn3)cc2)CC1,5.8µM*,4.6µM*,nt,0%,nt,nt
Oc1ccc(-c2[nH]ncc2-c2cccc3cccnc23)c(O)c1,23µM*,?,?,-13%,-25,?
CN(C)S(=O)(=O)c1cccc2c1C(=O)c1ccccc1C2=O,8%,15%,-1%,-16%,33,-9%
C[C@@H]1[C@H]2CCCC[C@H]2CN(C(=O)OC(C)(C)C)[C@@H]1c1cn(Cc2ccccc2)c2ccc(F)cc12,?,16µM*,10%,2%,9,-5%
COc1cc2c(cc1OC)CN(C(=O)/C=C/c1cc(OC)c(OC)c(OC)c1)CC2,?,9.2µM*,-7%,?,-12,-6%
N#Cc1ccccc1Sc1ccccc1C(=O)Nc1ccc2ccccc2c1,-22%,?,-13%,-1%,-22,-18%
Cc1ccc(C#N)c(NCc2cccnc2Oc2cccc(C(F)(F)F)c2)n1,nt,nt,nt,-6%,nt,nt
COc1cc(Br)c(C[N+]2(CCOCCC3CCC4CC3C4(C)C)CCOCC2)cc1OC (configuration not stated),1.9µM*,1.9µM*,nt,nt,nt,nt
CC(=O)c1c(C)[nH]c(C(=O)OC(C)C(=O)c2ccc(F)cc2)c1C (configuration not stated),nt,nt,nt,-1%,nt,nt
O=c1cc(-c2ccccc2Cl)oc2cccc(O)c12,0%,-13%,12%,40%,15,13%
COc1cccc(CN2CCCC(COc3ccccc3C(=O)N3CCC(C)CC3)C2)c1 (configuration not stated),nt,nt,nt,32%,nt,nt
